Source: PubChem BioAssay (National Center for Advancing Translational Sciences (NCATS))
KB-V1 MDR tox: kills drug-selected multidrug resistant KB-V1 cells | AID 1347076 | Potency, µM (titrated, usually from 46.1 µM), usual class: cytotoxic | 400,000 compounds, 3.4% hits | KB-V1 MDR cells viability, CellTiter-Glo, 72 h; also: % is scaled to controls: 0 for no effect and ±100 for the full control effect; nearly all actives have a fitted effect of over 60% in size
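Following 72 h at 37 degrees C with compound, KB-V1 cell viability was read by CellTiter-Glo luminescence, medium being phenol-red-free DMEM plus 10% FBS; concentration-response parameters came from normalized, curve-fitted qHTS data.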
ELG1 repair inh: ELG1-dependent DNA repair inhibition. HEK293T ELG1-luciferase reporter, luminescence, 16 h; DNA damage induced by 5-fluorouridine. Potency, µM (top dose mostly 46.1 µM), for the others: top-dose activity change, negative = inhibition, actives largely listed as inhibitors. 330,000 compounds, 2.3% hits. AID 504467; also: % is scaled to controls: 0 for no effect and ±100 for the full control effect; nearly all actives have a fitted effect of over 55% in size
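DMSO vehicle served as the neutral condition. Each well held 2,000 cells given 5-fluorouridine plus compound; after 16 hr at 37 °C/5% CO2, ONE-Glo was added and luciferase measured 30 min later.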
SW480 rereplic: inducers of DNA re-replication in SW480 colon cancer cells. SW480 DNA re-replication, Hoechst DNA content imaging, 48 h. 340,000 compounds, 1.8% hits. Potency, µM (highest dose often 46.1 µM), for inactives: at the top dose re-replication activation, usual class: activators; also: % of control where 0% means no effect; nearly all actives have a fitted effect of over 55% in size
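DNA re-replication was detected as more nuclei of elevated Hoechst intensity after 48 hr exposure to compound (23 nL pinned per well of 250 cells).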
KB-3-1 tox: KB-3-1 parental cell cytotoxicity; KB-3-1 viability, CellTiter-Glo ATP luminescence, 72 h; Potency, µM (titrated, usually from 46.1 µM), most hits filed as cytotoxic; 400,000 compounds, 1.4% hits; AID 1347075; also: % is scaled to controls: 0 for no effect and ±100 for the full control effect; nearly all actives have a fitted effect of over 60% in size
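Here the drug-naive KB-3-1 line serves as comparator for MDR sub-line selectivity; cells received compound titrations, 72 h at 37 °C, then CellTiter-Glo readout.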
MCF10A rereplic: inducers of DNA re-replication in MCF 10A breast cells; Potency, µM (titrated, usually from 46.1 µM), for the others: at the highest dose activity, positive = re-replication, most hits filed as activators; MCF 10A DNA re-replication, Hoechst nuclear intensity, 48 h; 350,000 compounds, 2.9% hits; also: % of control where 0% means no effect; nearly all actives have a fitted effect of over 50% in size
Starred values were filed as active, the others as inactive; [ ] = dose if it differs, or a comment. Rows were chosen to be rich in hits. Some 8.2% of all compounds tested hit in one or more screens of this group. Calls follow the shape of the dose curve; as a rule, active = well fitted curve in the direction sought with a large enough effect; inconclusive = small, poorly fitted or top-dose-only effect, or another doubt; inactive = no such curve, though single readings can be large; an effect the other way counts as inactive or inconclusive. Potency is read from the fitted curve at half-maximal effect.

Results for CC1Cc2[nH]c(=S)[nH]c(=O)c2C(c2ccc(F)cc2)O1 (stereo unspecified) ?
KB-V1 MDR tox: inactive; KB-3-1 tox: inactive

What do the screens show for `O=[N+]([O-])c1cc(-n2cnnn2)ccc1N1CCC(Cc2ccccc2)CC1`?
KB-V1 MDR tox: 23µM*; ELG1 repair inh: inconclusive; SW480 rereplic: inconclusive; KB-3-1 tox: inactive; MCF10A rereplic: 24%

What do the screens show for `FC(F)(F)c1cc(CCN2CCNC[C@H]2Cc2cccc3ccccc23)cc(C(F)(F)F)c1`?
KB-V1 MDR tox: inactive; ELG1 repair inh: inconclusive; SW480 rereplic: inconclusive; KB-3-1 tox: inactive; MCF10A rereplic: 16µM*

Results for Cc1cccc(C(C)C)c1NC(=O)COC(=O)CCN1C(=O)C2CC=CCC2C1=O (stereo unspecified) ?
KB-V1 MDR tox: inactive; ELG1 repair inh: -2%; SW480 rereplic: -37%; KB-3-1 tox: inactive; MCF10A rereplic: 9%

Results for CN(C)c1ccc(S(=O)(=O)N2CCCCC2)cc1NC(=O)CCNC(=O)c1ccco1 ?
KB-V1 MDR tox: inactive; ELG1 repair inh: 2%; SW480 rereplic: -10%; KB-3-1 tox: inactive; MCF10A rereplic: -3%

How did CCN(c1ccccc1)S(=O)(=O)c1cccc(C(=O)NCC(c2ccco2)N2CCCCC2)c1 (stereo unspecified) do in these assays?
KB-V1 MDR tox: inactive; SW480 rereplic: inconclusive; KB-3-1 tox: inactive; MCF10A rereplic: 19%

What do the screens show for `COCCCNC(=O)CSc1nc2c(sc3ccccc32)c(=O)n1CCc1ccccc1`?
KB-V1 MDR tox: inactive; KB-3-1 tox: inactive

Results for O=C(Cn1nnc(-c2ccccc2)n1)Nc1cccc(S(=O)(=O)N2CCOCC2)c1 ?
KB-V1 MDR tox: inconclusive; ELG1 repair inh: 3%; SW480 rereplic: -14%; KB-3-1 tox: inactive; MCF10A rereplic: 4%

How did Cc1ccccc1N1CCN(C2CCCN(C(=O)c3ccnn3C)C2)CC1 (stereo unspecified) do in these assays?
KB-V1 MDR tox: inactive; ELG1 repair inh: 2%; SW480 rereplic: -2%; KB-3-1 tox: inactive; MCF10A rereplic: 6%

What do the screens show for `COc1ccc2sc(-c3ccc(N(C)C)cc3)c(C#CCCO)c2c1`?
KB-V1 MDR tox: inconclusive; ELG1 repair inh: -26%; SW480 rereplic: 4.1µM*; KB-3-1 tox: inconclusive; MCF10A rereplic: inconclusive

What do the screens show for `CN(C(=O)c1cccs1)c1ccc(OCC(=O)N2CCC(C(N)=O)CC2)cc1`?
KB-V1 MDR tox: inactive; ELG1 repair inh: 15µM*; SW480 rereplic: -34%; KB-3-1 tox: inactive; MCF10A rereplic: -2%

How did Cc1cc(C)c2cc(CN(Cc3ccco3)C(=O)NCc3ccccc3)c(=O)[nH]c2c1 do in these assays?
KB-V1 MDR tox: inactive; ELG1 repair inh: 8.2µM*; SW480 rereplic: inconclusive; KB-3-1 tox: inconclusive; MCF10A rereplic: inconclusive

How did O=C(NC1(C(F)(F)F)N=C(c2ccccc2)NC1=O)c1ccc(Cl)cc1Cl (stereo unspecified) do in these assays?
KB-V1 MDR tox: 18µM*; ELG1 repair inh: 9%; SW480 rereplic: 4%; KB-3-1 tox: inactive; MCF10A rereplic: -5%

What do the screens show for `COc1ccc(F)cc1C1=CC(=O)C[C@H](c2ccc3c(c2)OCO3)C1`?
KB-V1 MDR tox: inconclusive; ELG1 repair inh: -20%; SW480 rereplic: inconclusive; KB-3-1 tox: inconclusive; MCF10A rereplic: inconclusive

Results for O=C(NC(=S)N1CCN(C(c2ccccc2)c2ccccc2)CC1)c1ccc(S(=O)(=O)N2CCOCC2)cc1 ?
KB-V1 MDR tox: 21µM*; ELG1 repair inh: inconclusive; SW480 rereplic: 2%; KB-3-1 tox: inactive; MCF10A rereplic: 12%

How did CSc1ncccc1C(=O)OCC(=O)c1ccc(S(=O)(=O)N2CCCCC2)cc1 do in these assays?
KB-V1 MDR tox: 23µM*; ELG1 repair inh: -5%; SW480 rereplic: -4%; KB-3-1 tox: inactive; MCF10A rereplic: 4%

How did Cc1cc(NCc2ccccc2)nc(N2CCOCC2)n1 do in these assays?
KB-V1 MDR tox: inactive; ELG1 repair inh: -10%; SW480 rereplic: -5%; KB-3-1 tox: inactive; MCF10A rereplic: 4%

How did O=C(/C=C/c1cccnc1)c1ccc(O)cc1 do in these assays?
KB-V1 MDR tox: inconclusive; ELG1 repair inh: inconclusive; SW480 rereplic: 21µM*; KB-3-1 tox: inconclusive; MCF10A rereplic: inconclusive

How did CC(OC(=O)/C=C/c1ccccc1)C(=O)Nc1cccc(C#N)c1 (stereo unspecified) do in these assays?
KB-V1 MDR tox: inactive; ELG1 repair inh: -2%; SW480 rereplic: inconclusive; KB-3-1 tox: inconclusive; MCF10A rereplic: inconclusive

Results for CC(C)COC(=O)c1ccc2c(c1O)C(=O)c1ccccc1C2=O ?
KB-V1 MDR tox: 15µM*; ELG1 repair inh: inconclusive; SW480 rereplic: inconclusive; KB-3-1 tox: inactive; MCF10A rereplic: inconclusive

What do the screens show for `COc1ccccc1NC(=O)c1ccc(S(=O)(=O)N(C)c2ccccc2)cc1`?
KB-V1 MDR tox: inactive; ELG1 repair inh: -29%; SW480 rereplic: 15%; KB-3-1 tox: inactive; MCF10A rereplic: 11%

How did CNS(=O)(=O)c1cn(CC(=O)N2CCN(c3cccc(C)c3C)CC2)cc1S(=O)(=O)NC do in these assays?
KB-V1 MDR tox: inactive; KB-3-1 tox: inactive

What do the screens show for `COc1cc([N+](=O)[O-])cc(/C=N/NC(=O)c2ccc(NC(=O)c3ccc(C)cc3)cc2)c1O`?
KB-V1 MDR tox: inactive; ELG1 repair inh: inconclusive; SW480 rereplic: inconclusive; KB-3-1 tox: 5.2µM*; MCF10A rereplic: 18%

How did Cc1ccc(NC(=O)C(CC(C)C)N2Cc3ccccc3C2=O)cc1F (stereo unspecified) do in these assays?
KB-V1 MDR tox: inactive; KB-3-1 tox: inactive

What do the screens show for `COc1ccc(-c2csc(NC(=S)NC(=O)/C=C/c3ccco3)n2)cc1OC`?
KB-V1 MDR tox: 6.5µM*; ELG1 repair inh: inconclusive; SW480 rereplic: 9.2µM*; KB-3-1 tox: 7.3µM*; MCF10A rereplic: 6.5µM*

How did S=C1NC(c2cccs2)=CC(c2ccc(Br)cc2)N1 (stereo unspecified) do in these assays?
KB-V1 MDR tox: inconclusive; ELG1 repair inh: 0%; SW480 rereplic: 21µM*; KB-3-1 tox: inactive; MCF10A rereplic: inconclusive

How did COc1ccc(S(=O)(=O)NC(=O)C2(C)CCN2C(=O)Cc2ccccc2Cl)cc1 (stereo unspecified) do in these assays?
KB-V1 MDR tox: inconclusive; KB-3-1 tox: inactive

How did COc1ccc(OC)c(/C=C2/Sc3ccccc3C2=O)c1 do in these assays?
KB-V1 MDR tox: inconclusive; ELG1 repair inh: 25%; SW480 rereplic: -4%; KB-3-1 tox: inactive; MCF10A rereplic: -8%

How did COc1ccccc1Nc1nc(-c2sc(NC(=O)C(C)(C)C)nc2C)cs1 do in these assays?
KB-V1 MDR tox: inactive; ELG1 repair inh: inconclusive; SW480 rereplic: 17%[9.22 µM]; KB-3-1 tox: 8.2µM*; MCF10A rereplic: 5%

How did CCCOc1ncnc2c1[nH]c1ccccc12 do in these assays?
KB-V1 MDR tox: inconclusive; ELG1 repair inh: inconclusive; SW480 rereplic: 0%; KB-3-1 tox: inconclusive; MCF10A rereplic: inconclusive

What do the screens show for `O=C(Nc1nc(-c2ccccc2)cs1)C1CCCN(S(=O)(=O)c2ccccc2)C1` (stereo unspecified)?
KB-V1 MDR tox: inconclusive; ELG1 repair inh: 2.3µM*; SW480 rereplic: inconclusive; KB-3-1 tox: inactive; MCF10A rereplic: 8.2µM*
